An excerpt weighted towards active compounds, which were near 3.4% of everything screened.
PAX8 inh HTS – inhibitors of PAX8 transcriptional activity in RMG-I cells | RMG-I TPO-luciferase reporter, SteadyGlo, 24 h | inhibition, % at 12.6 µM | actives 1.2% (n = 360,000) | AID 652154;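 active = mean replicate inhibition at least 60% with every replicate also reaching 60%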;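 also: luciferase light reporting Pax8 driven TPO promoter activity; plate controls were median of neutral control wells for no effect and mitoxantrone controls for full effect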
SIRT5 inh – blocks human SIRT5 desuccinylation of peptide; actives 1.1% (n = 330,000); Q9NXA8; inhibition, % at 15 µM; Purified SirT5, succinyl-peptide AMC, trypsin-coupled fluorescence; AID 652115; in the data active = inhibition above about 15%
Target sequence (Q9NXA8 whole entry, looked up): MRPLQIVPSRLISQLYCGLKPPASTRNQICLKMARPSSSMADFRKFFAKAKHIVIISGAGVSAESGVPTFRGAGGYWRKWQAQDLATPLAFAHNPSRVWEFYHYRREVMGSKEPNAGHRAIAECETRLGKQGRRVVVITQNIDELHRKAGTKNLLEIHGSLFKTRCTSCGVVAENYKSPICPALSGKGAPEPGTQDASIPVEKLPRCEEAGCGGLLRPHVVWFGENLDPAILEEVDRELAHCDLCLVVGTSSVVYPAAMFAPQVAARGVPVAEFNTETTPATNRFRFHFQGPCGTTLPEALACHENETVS
Ecoli rRNA inh – inhibitors of bacterial rRNA selective over humanized ribosomes; E. coli WT GFP vs humanized-ribosome RFP mutants, fluorescence, 24 h; active compounds read low; DMSO median 0, no signal -100; GFP signal change (wild-type ribosome), % (no concentration beside the values); actives 1.6% (n = 350,000);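 active = significant combined selectivity score with lowered wild-type GFP, culture density cut under 30%, mutant RFP and density less affected; inactive = any of these conditions unmet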
LGR2 inh – blocks bursicon-induced cAMP signaling via Drosophila LGR2. HEK293 LGR2, CRE-luciferase, bursicon-stimulated, 4 h. inhibition, % at 9.99 µM. actives 0.35% (n = 380,000);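 active = drop in luminescence signal, shown as inhibition above about 50% in the replicate tests, limit read from the data, passing the limit was not always enough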;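 also: agonist challenge used bursicon conditioned medium at about half maximal strength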
EWS-Fli inh – inhibitors of EWS/Fli oncoprotein transcriptional activity; AID 651661; A673 NR0B1-luciferase reporter, viability-normalised; inhibition, % at 12.6 µM; actives 0.67% (n = 350,000);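 active = mean inhibition of at least 50% after viability correction, with every replicate also passing that limit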;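 also: firefly luciferase signal divided by Alamar Blue viability fluorescence both relative to DMSO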
PGC1a acetyl inh – PGC1a acetylation modulation, inhibitor mode; AID 651687; actives 0.17% (n = 350,000); inhibition, % at 15.6 µM; U2OS PGC1a acetylation, AlphaScreen anti-acetyl-lysine; with virally co-expressed GCN5 acetyltransferase;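 active = every replicate shows inhibition of at least 40%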;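 also: 0% = neutral control wells and 100% = positive control wells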
* hit, by the source's call.

CN1CCN(c2ccc(C(N)=O)cc2[N+](=O)[O-])CC1 was read as PAX8 inh HTS -5 and LGR2 inh 12.
For N#Cc1cccc(-c2ccc([C@H]3[C@@H](CO)N4CCCCN(C(=O)Cc5ccccc5)C[C@@H]34)cc2)c1 the results were PAX8 inh HTS 14, SIRT5 inh 0, Ecoli rRNA inh -21, LGR2 inh 11, EWS-Fli inh 8 and PGC1a acetyl inh -1.
Screening O=[N+]([O-])c1ccc(N2CC2)c([N+](=O)[O-])c1 returned PAX8 inh HTS 14, Ecoli rRNA inh -16*, LGR2 inh 7, EWS-Fli inh 9 and PGC1a acetyl inh 9.
N#Cc1cccc(-c2ccc([C@H]3[C@@H](CO)N4CCCCN(C(=O)Cc5ccccc5)C[C@H]34)cc2)c1 was read as PAX8 inh HTS 11, SIRT5 inh -2, Ecoli rRNA inh 0, LGR2 inh 10, EWS-Fli inh 8 and PGC1a acetyl inh -9.
For Cc1c(C(c2ccc(O)cc2)c2c(O)c3ccccc3oc2=O)c(=O)n(-c2ccccc2)n1C (stereo not given) the results were PAX8 inh HTS -1, SIRT5 inh 2, Ecoli rRNA inh -14*, LGR2 inh 4 and EWS-Fli inh 6.
`CCc1ccc(N2C(=O)NC(=O)/C(=C\C=C\c3ccco3)C2=O)cc1` gave PAX8 inh HTS 42, SIRT5 inh -1, Ecoli rRNA inh 14, LGR2 inh -6, EWS-Fli inh 71* and PGC1a acetyl inh -114.
For CCCCN1C(=O)/C(=C/C=C/c2ccco2)C(=O)NC1=S the results were PAX8 inh HTS 20, SIRT5 inh 38*, Ecoli rRNA inh 9, LGR2 inh -7, EWS-Fli inh 9 and PGC1a acetyl inh 11.
`O=C(Nc1ccc(Cl)cc1)OC1CN2CCC1CC2` (stereo not given) gave PAX8 inh HTS -76, SIRT5 inh -5, EWS-Fli inh -46 and PGC1a acetyl inh 7.
`C=CCCC[C@@H]1OC(=O)CNC(=O)C([C@@H](C)CC)NC(=O)[C@@H]2CCCN2C(=O)C([C@@H](C)CC)OC(=O)[C@H](Cc2ccccc2)N(C)C(=O)[C@H](C(C)C)NC(=O)C1(C)C` (stereo not given in full) gave PAX8 inh HTS 55, SIRT5 inh 8, Ecoli rRNA inh 15, LGR2 inh 14, EWS-Fli inh -1 and PGC1a acetyl inh -1.
c1cc(OCCN2CC2)ccn1 was read as PAX8 inh HTS -18, SIRT5 inh 4, Ecoli rRNA inh 9, LGR2 inh -9 and EWS-Fli inh -11.
Screening COc1ccc(CCn2c(O)c(C=NCCN3CCCCC3)c(=O)[nH]c2=O)cc1OC returned PAX8 inh HTS -6 and PGC1a acetyl inh 4.
`COc1ccc(OC)c(C(c2c(O)c3ccccc3oc2=O)c2c(C)n(C)n(-c3ccccc3)c2=O)c1` (stereo not given) gave PAX8 inh HTS -1, SIRT5 inh -4, Ecoli rRNA inh -3, LGR2 inh -9, EWS-Fli inh 1 and PGC1a acetyl inh 6.
Screening c1cnc(OCCN2CC2)cn1 returned PAX8 inh HTS 87*, SIRT5 inh -5 and EWS-Fli inh -5.
CC=Cc1ccc2n(c1=O)C[C@H]1[C@H](CO)[C@@H](C(=O)OC)[C@@H]2N1CC1CCCCC1 (mixture of isomers) was read as PAX8 inh HTS 12, SIRT5 inh -2, Ecoli rRNA inh -3, LGR2 inh -8 and EWS-Fli inh 7.
Screening CN1[C@@H]2c3cccc(=O)n3C[C@H]1[C@H](CO)[C@H]2C(=O)NCC1CC1 returned PAX8 inh HTS -9, SIRT5 inh 1, Ecoli rRNA inh 1, LGR2 inh -3 and EWS-Fli inh -1.
`Cc1ccc(N2C(=O)NC(=O)/C(=C/C=C/c3ccco3)C2=O)cc1` gave PAX8 inh HTS -4 and LGR2 inh 8.
COCC#Cc1ccc([C@@H]2[C@H]3CN(C(=O)Cc4ccccn4)CCCCN3[C@H]2CO)cc1 was read as PAX8 inh HTS -10, SIRT5 inh -3, Ecoli rRNA inh 1, LGR2 inh 18, EWS-Fli inh -11 and PGC1a acetyl inh 7.
Screening COc1ccc(OC(=O)N(C)C[C@H]2OCc3ccccc3-c3c(n(C)c4ccccc34)C(=O)N([C@H](C)CO)C[C@@H]2C)cc1 returned SIRT5 inh 4, Ecoli rRNA inh 0, LGR2 inh -1, EWS-Fli inh 6 and PGC1a acetyl inh -4.
For COC(=O)[C@@H]1[C@@H](CO)[C@@H]2Cn3c(ccc(-c4ccccc4)c3=O)[C@H]1N2CCc1ccccc1 the results were SIRT5 inh 16*, Ecoli rRNA inh -2, LGR2 inh -6 and EWS-Fli inh 0.
O=C(Nc1cccc(Cl)c1)OC1CN2CCC1CC2 (stereo not given) was read as PAX8 inh HTS -40, SIRT5 inh -5, Ecoli rRNA inh -39*, LGR2 inh -14, EWS-Fli inh -30 and PGC1a acetyl inh -2.
O=[N+]([O-])c1ccc(N2CCOCC2)c2c1no[n+]2[O-] was read as PAX8 inh HTS 98*, Ecoli rRNA inh -24*, EWS-Fli inh 24 and PGC1a acetyl inh 84*.
For COC(=O)[C@H]1[C@H](CO)[C@H]2Cn3c(ccc(-c4cccc(OC)c4)c3=O)[C@@H]1N2C(=O)c1ccccc1F the results were PAX8 inh HTS -2, SIRT5 inh -22, Ecoli rRNA inh -5, LGR2 inh 2, EWS-Fli inh 0 and PGC1a acetyl inh 0.
`CCC(=O)N1N=C(c2c(O)n(CCc3ccccc3)c(=O)[nH]c2=O)CC1c1ccc(OC)c(OC)c1` (stereo not given) gave PAX8 inh HTS 9, SIRT5 inh -3, Ecoli rRNA inh -28*, LGR2 inh 3, EWS-Fli inh -1 and PGC1a acetyl inh 8.
Screening CC[C@H]1C=C(C(=O)N[C@@]2(C(=O)O)C[C@H]2CC)[C@H]2CCC(=O)[C@H]2C1 returned PAX8 inh HTS -10, SIRT5 inh -8, EWS-Fli inh -8 and PGC1a acetyl inh -8.
CCC(C)C1NC(=O)C2CCCN2C(=O)C(CC(C)C)OC(=O)CCNC(=O)C(C)N(C)C(=O)C(C(C)C)N(C)C1=O (stereo not given) was read as PAX8 inh HTS 72*, SIRT5 inh -3, Ecoli rRNA inh 10, LGR2 inh 11, EWS-Fli inh 20 and PGC1a acetyl inh -1.
For COC(=O)[C@@H]1[C@@H](CO)[C@@H]2Cn3c(ccc(-c4ccncc4)c3=O)[C@H]1N2CCc1ccccc1 the results were SIRT5 inh 4, Ecoli rRNA inh 1, LGR2 inh 1 and EWS-Fli inh 2.

High-throughput results as filed in PubChem.
